In the supplement of paper PMC10849652:
About 8,800 targets were measured; listed, in parts, are those with a hit and a random draw of the rest. About 0.5% of all pairs of compound and target were hits. Unmarked numbers belong to inactive results.

Legend:
Test in all cases: log2 fold change, soluble protein after heating vs DMSO (PISA); higher = thermal stabilisation; K562 lysate, 10 uM; active = over 0.2 and 3.5 SD of the protein, either way, in both replicates (recomputed)
lapatinib = compound: CS(=O)(=O)CCNCc1ccc(-c2ccc3ncnc(Nc4ccc(OCc5cccc(F)c5)c(Cl)c4)c3c2)o1 [lapatinib]
In short: (§1)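 Log-two fold change in thermal stability relative to solvent controls is reported from duplicates. For each sample, crude K562 extract from dounce-homogenised pellets in PBS pH 7.4 with 1 mM MgCl2, at 1 mg/mL protein, was treated with 10 μM compound for 30 min. Aliquots heated for 3 min across 48°C-58°C were pooled, brought to 0.5% NP-40 at 4°C and cleared at 21,000xg for 90 min. The supernatant was quantified by TMTpro 16plex LC-MS/MS with channel sums equalised.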

pictilisib = compound: CS(=O)(=O)N1CCN(Cc2cc3nc(-c4cccc5[nH]ncc45)nc(N4CCOCC4)c3s2)CC1 [pictilisib]
In short: as §1

crizotinib = compound: C[C@@H](Oc1cc(-c2cnn(C3CCNCC3)c2)cnc1N)c1c(Cl)ccc(F)c1Cl [crizotinib]
In short: as §1

[1] = compound: C[C@H](C1=CC=C(C=C1)C(=O)NC2=C3C=CNC3=NC=C2)N
In short: as §1

duvelisib = compound: C[C@H](Nc1ncnc2nc[nH]c12)c1cc2cccc(Cl)c2c(=O)n1-c1ccccc1 [duvelisib]
In short: as §1

gandotinib = compound: Cc1cc(Nc2cc(CN3CCOCC3)c3nc(C)c(Cc4ccc(Cl)cc4F)n3n2)n[nH]1 [gandotinib]
In short: as §1

tozasertib = compound: Cc1cc(Nc2cc(N3CCN(C)CC3)nc(Sc3ccc(NC(=O)C4CC4)cc3)n2)n[nH]1 [tozasertib]
In short: as §1

doramapimod = compound: Cc1ccc(-n2nc(C(C)(C)C)cc2NC(=O)Nc2ccc(OCCN3CCOCC3)c3ccccc23)cc1 [doramapimod]
In short: as §1

bafetinib = compound: Cc1ccc(NC(=O)c2ccc(CN3CC[C@H](N(C)C)C3)c(C(F)(F)F)c2)cc1Nc1nccc(-c2cncnc2)n1 [bafetinib]
In short: as §1

[2] = compound: Cc1cccc(CC(=O)N2CCc3c2ccc(-c2cn(C)c4ncnc(N)c24)c3F)n1
In short: as §1

Sequence of UniProt P51570 (P51570 whole entry, looked up): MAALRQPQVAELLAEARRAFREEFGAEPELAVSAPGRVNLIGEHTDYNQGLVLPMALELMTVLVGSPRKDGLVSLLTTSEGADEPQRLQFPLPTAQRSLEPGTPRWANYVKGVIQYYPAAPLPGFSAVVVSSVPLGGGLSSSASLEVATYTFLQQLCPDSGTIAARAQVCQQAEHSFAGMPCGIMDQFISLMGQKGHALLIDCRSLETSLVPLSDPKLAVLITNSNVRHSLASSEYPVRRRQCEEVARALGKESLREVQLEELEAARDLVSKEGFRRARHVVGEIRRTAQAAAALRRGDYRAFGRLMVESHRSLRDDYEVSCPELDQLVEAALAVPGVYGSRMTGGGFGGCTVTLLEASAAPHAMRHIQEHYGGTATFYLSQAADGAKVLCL
Sequence of UniProt P07814 (P07814 whole entry, looked up): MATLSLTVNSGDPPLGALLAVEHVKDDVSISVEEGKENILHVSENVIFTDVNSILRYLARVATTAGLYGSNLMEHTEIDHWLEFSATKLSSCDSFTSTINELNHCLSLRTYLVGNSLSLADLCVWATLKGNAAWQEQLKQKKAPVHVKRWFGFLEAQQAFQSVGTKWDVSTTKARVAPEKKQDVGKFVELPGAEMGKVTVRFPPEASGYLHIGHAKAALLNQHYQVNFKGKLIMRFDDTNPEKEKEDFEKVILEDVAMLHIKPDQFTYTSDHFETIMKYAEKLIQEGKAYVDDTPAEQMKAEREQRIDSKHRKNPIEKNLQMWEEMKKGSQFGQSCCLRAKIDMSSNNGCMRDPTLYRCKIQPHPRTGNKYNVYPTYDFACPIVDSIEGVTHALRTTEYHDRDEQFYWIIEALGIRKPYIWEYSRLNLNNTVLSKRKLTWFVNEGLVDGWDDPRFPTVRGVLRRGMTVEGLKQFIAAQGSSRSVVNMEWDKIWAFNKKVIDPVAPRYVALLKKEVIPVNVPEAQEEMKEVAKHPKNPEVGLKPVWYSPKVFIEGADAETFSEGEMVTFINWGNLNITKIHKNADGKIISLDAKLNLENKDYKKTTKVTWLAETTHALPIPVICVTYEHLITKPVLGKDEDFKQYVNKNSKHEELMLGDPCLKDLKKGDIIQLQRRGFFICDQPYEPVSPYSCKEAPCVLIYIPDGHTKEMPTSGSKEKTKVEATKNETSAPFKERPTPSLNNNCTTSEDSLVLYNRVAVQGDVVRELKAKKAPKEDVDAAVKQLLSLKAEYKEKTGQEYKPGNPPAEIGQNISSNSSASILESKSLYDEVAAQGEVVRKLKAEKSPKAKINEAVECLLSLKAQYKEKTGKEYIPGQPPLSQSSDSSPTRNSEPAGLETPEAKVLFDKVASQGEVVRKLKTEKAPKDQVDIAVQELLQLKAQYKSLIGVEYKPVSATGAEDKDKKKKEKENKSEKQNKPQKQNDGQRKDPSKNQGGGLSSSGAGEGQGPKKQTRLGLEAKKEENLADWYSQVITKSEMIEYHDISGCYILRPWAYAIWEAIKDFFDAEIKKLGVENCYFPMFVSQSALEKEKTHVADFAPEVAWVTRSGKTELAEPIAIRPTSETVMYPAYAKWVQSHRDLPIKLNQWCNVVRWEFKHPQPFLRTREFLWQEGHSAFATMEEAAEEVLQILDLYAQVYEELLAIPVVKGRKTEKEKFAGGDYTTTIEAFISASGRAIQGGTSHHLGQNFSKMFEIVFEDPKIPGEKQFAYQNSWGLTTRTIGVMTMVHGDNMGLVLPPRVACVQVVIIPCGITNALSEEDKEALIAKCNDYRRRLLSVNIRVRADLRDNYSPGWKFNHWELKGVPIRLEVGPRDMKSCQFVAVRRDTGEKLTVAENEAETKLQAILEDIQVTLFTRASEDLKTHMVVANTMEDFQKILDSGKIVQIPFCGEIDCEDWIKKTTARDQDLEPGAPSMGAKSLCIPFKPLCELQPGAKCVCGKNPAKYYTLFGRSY
Sequence of UniProt Q96L91 (Q96L91 whole entry, looked up): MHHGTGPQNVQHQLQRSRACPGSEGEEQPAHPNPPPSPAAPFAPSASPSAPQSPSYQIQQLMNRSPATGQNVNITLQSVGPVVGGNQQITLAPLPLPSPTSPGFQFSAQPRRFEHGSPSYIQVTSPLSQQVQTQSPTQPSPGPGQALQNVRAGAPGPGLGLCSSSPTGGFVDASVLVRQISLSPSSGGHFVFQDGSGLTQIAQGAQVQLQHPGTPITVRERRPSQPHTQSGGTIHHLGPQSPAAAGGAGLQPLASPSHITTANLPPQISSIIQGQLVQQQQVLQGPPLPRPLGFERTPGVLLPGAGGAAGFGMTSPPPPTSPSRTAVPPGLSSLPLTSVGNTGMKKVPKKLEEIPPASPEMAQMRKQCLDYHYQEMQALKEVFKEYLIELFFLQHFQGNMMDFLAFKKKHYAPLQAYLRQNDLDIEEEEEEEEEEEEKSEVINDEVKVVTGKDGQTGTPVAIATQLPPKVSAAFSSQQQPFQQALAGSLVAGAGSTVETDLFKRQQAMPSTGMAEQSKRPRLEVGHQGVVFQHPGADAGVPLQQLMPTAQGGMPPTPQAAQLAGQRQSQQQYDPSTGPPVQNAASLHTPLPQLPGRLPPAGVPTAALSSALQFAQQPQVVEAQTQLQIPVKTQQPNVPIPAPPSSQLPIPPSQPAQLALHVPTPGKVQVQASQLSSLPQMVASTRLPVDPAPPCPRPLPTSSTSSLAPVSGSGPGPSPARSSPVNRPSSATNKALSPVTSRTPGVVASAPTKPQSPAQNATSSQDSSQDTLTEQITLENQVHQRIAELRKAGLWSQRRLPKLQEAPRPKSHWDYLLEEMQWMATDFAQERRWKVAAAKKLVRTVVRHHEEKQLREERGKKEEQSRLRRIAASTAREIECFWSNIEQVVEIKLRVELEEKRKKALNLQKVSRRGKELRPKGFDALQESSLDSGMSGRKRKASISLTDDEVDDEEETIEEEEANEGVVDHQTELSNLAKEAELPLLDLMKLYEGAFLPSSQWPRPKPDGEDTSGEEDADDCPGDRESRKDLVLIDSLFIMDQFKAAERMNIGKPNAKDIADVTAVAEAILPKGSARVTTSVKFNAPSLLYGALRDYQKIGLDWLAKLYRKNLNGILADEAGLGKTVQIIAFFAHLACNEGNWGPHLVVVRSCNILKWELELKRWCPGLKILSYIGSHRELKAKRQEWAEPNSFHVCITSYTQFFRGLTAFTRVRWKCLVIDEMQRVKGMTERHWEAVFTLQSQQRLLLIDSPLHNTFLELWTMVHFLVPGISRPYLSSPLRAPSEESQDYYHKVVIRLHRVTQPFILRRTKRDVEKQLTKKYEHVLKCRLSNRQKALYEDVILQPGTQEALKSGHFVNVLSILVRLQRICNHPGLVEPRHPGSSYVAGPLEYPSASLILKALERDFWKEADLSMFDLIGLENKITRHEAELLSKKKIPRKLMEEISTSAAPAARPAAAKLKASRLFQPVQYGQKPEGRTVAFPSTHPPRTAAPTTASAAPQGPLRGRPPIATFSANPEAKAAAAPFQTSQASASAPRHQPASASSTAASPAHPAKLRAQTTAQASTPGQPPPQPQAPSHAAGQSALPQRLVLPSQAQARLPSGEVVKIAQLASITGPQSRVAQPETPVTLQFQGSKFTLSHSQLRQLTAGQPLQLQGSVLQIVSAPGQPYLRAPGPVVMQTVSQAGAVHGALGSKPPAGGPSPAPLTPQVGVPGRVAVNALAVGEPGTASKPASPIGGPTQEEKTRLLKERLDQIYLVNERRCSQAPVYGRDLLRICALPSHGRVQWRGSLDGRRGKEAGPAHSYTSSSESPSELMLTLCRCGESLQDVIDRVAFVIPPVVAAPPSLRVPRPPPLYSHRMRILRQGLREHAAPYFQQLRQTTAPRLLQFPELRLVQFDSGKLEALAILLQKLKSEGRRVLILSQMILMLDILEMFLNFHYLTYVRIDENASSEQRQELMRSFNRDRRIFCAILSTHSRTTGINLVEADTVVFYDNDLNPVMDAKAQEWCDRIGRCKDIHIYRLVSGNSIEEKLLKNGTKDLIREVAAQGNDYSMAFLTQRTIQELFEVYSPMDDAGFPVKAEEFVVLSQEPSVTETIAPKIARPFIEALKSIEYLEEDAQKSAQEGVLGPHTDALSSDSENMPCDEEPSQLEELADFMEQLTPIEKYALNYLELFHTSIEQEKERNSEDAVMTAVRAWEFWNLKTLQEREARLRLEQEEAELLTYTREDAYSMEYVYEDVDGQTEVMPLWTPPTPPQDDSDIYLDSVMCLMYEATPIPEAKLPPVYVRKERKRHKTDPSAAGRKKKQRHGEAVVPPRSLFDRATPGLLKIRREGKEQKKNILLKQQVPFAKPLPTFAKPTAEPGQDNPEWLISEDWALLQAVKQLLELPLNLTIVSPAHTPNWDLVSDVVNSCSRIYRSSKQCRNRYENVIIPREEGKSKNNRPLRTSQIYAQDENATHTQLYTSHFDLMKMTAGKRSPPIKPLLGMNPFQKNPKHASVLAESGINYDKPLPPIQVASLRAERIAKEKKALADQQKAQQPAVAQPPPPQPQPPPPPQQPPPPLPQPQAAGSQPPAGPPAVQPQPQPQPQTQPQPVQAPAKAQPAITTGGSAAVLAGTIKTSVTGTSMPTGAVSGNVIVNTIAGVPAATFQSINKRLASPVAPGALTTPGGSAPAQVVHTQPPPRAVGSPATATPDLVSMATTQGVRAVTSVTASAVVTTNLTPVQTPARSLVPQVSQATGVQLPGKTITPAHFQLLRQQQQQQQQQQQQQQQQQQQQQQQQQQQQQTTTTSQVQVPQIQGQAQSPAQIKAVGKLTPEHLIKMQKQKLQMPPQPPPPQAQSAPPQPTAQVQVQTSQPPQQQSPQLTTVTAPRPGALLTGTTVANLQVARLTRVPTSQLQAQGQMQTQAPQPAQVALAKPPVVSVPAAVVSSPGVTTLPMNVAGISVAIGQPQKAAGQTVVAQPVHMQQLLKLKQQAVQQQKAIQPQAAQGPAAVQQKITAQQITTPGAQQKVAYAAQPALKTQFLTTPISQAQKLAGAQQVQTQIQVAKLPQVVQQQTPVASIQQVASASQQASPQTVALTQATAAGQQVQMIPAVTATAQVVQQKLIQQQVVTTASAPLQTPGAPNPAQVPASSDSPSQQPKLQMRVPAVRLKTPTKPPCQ

Target | log2 fold change (lapatinib) | log2 fold change (pictilisib) | log2 fold change (crizotinib) | log2 fold change [1] | log2 fold change (duvelisib) | log2 fold change (gandotinib) | log2 fold change (tozasertib) | log2 fold change (doramapimod) | log2 fold change (bafetinib) | log2 fold change [2]
EIF2B5, A0A3B3ITK8 | -0.108 |  |  |  |  |  |  |  |  | 
GCDH (UniProt Q92947) | 0.016 | 0.012 | -0.017 | 0.013 | 0.19 | -0.005 | 0.007 | -0.026 | 0.047 | -0.004
FANCI (UniProt Q9NVI1) | -0.015 | -0.034 | -0.09 | 0.06 | 0.001 | -0.199 | 0.002 | -0.003 | -0.032 | -0.011
ERBIN isoform 8 (UniProt Q96RT1) | -0.011 | 0.012 | -0.026 | -0.056 | 0.005 | 0.012 | -0.013 | 0.02 | -0.002 | 0.029
EGLN1 (UniProt Q9GZT9) | -0.075 | 0.031 | -0.018 | 0.037 | 0.199 | -0.036 | 0.034 | 0.006 | 0.001 | -0.055
GALNT2 (UniProt Q10471) | -0.016 | -0.039 | 0.009 | -0.074 | -0.044 | 0.272 (active) | 0.047 | -0.014 | -0.002 | 0.18
DST (UniProt Q03001) | -0.019 | 0.015 | -0.02 | -0.17 | 0.018 | 0.101 | 0.024 | 0.023 | -0.137 | 0.246
EDC3 (UniProt Q96F86) | -0.007 | -0.034 | -0.012 | -0.021 | 0.014 | 0.032 | -0.007 | 0.024 | -0.008 | -0.003
EHHADH (UniProt Q08426) | -0.037 | 0.143 | -0.001 | 0.016 | 0.051 | -0.117 | 0.045 | 0.048 | 0.06 | 0
GALK1 isoform 2 (UniProt P51570) | -0.002 | -0.02 | -0.015 | 0.092 | -0.028 | -0.098 | 0.03 | 0.039 | -0.007 | -0.013
FPGT (UniProt O14772) | 0.005 | 0.019 | -0.077 | 0.319 (active) | 0.006 | -0.085 | 0.012 | 0.054 | -0.043 | -0.012
EHD2 (UniProt Q9NZN4) | -0.047 | -0.052 | -0.033 | 0.004 | 0.026 | -0.117 | -0.004 | 0.02 | -0.063 | 0.017
DUS2 (UniProt Q9NX74) | -0.033 | 0.04 | 0.041 | -0.032 | 0.018 | -0.051 | 0.011 | -0.01 | -0.017 | -0.009
FYB1 isoform 3 (UniProt O15117) | 0.045 | -0.008 | -0.082 | 0.147 | 0.01 | -0.051 | 0.052 | -0.007 | -0.062 | -0.058
EXOC6 (UniProt Q8TAG9) | -0.017 | -0.04 | -0.121 | -0.013 | 0 | -0.166 | 0.029 | 0.004 | -0.059 | 0.033
EPHX2 (UniProt P34913) | -0.031 | -0.019 | 0.061 | 0.008 | -0.031 | 0.057 | 0.116 | -0.079 | 0.131 | 0.012
DTWD1 (UniProt Q8N5C7) | -0.049 | -0.049 | 0 | 0.015 | 0.06 | -0.07 | -0.075 | 0.035 | 0.002 | 0.092
ENY2 (UniProt Q9NPA8) | 0.025 | -0.024 | 0.031 | 0.726 (active) | 0.034 | -0.386 (active) | 0.019 | -0.021 | -0.07 | -0.529 (active)
EIF2B3 (UniProt Q9NR50) | -0.007 | -0.021 | -0.061 | 0.234 (active) | 0.016 | -0.115 | -0.035 | 0.012 | -0.024 | -0.047
EP400 isoform 5 (UniProt Q96L91) | 0.052 | -0.068 | -0.04 | -0.018 | -0.036 | -0.012 | -0.041 | 0.02 | -0.053 | -0.011
GCLM (UniProt P48507) | -0.006 | -0.013 | 0.018 | -0.009 | 0.016 | -0.004 | -0.017 | 0.001 | 0.003 | -0.03
ELF2 (UniProt Q15723) | 0.256 (active) | 0.039 | -0.085 | 0.033 | 0.072 | -0.046 | -0.033 | -0.042 | -0.119 | -0.075
ENGASE (UniProt Q8NFI3) | -0.02 | 0 | 0.011 | -0.048 | -0.025 | 0.116 | 0.051 | 0.033 | 0.003 | 0.148
ERAL1 (UniProt O75616) | 0.075 | -0.025 | -0.035 | -0.152 | 0.014 | 0.321 (active) | 0.041 | 0.006 | -0.079 | 0.03
EWSR1 isoform 5 (UniProt Q01844) | -0.008 | 0.021 | 0.048 | -0.07 | -0.047 | 0.061 | -0.016 | -0.025 | 0.031 | 0.009
ERCC4 (UniProt Q92889) | -0.023 | -0.013 | -0.031 | -0.544 (active) | 0.003 | 0.054 | -0.059 | 0.087 | -0.101 | 0.159
FASTKD5 (UniProt Q7L8L6) | -0.025 | 0.085 | -0.075 | 0.089 | -0.042 | -0.193 | 0.056 | 0.036 | 0.169 | -0.056
EPB41 (UniProt P11171) | -0.009 | -0.015 | -0.007 | 0.04 | -0.016 | -0.105 | 0.035 | 0.01 | -0.013 | -0.088
EPRS (UniProt P07814) | -0.005 | 0.006 | -0.042 | 0.015 | 0.031 | -0.069 | 0.012 | 0.02 | 0.003 | 0.019
EIF2D (UniProt P41214) | -0.002 | -0.014 | -0.067 | 0.024 | 0.022 | -0.084 | 0.029 | 0.032 | -0.063 | -0.01
